# Compounds with a hit are over-represented: about 21% of the library has one in this group of screens.
# HCV inh: qHTS Assay for Inhibitors of Hepatitis C Virus (HCV) | 3.4% of 340,000 active | Huh7.5.1 HCVcc-Cre infection, luciferase reporter, 44 h | Potency, µM (titrated, usually from 41.8 µM), without a hit: top-dose activity change, negative = inhibition, most hits filed as inhibitors | AID 651820, 2012; also: potency is read from the fitted curve at half-maximal effect; % is scaled to controls: 0 for no effect and ±100 for the full control effect
#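 Reporter virus HCVcc-Cre (~0.5 moi) infects cells exposed to compound; seeding density 1,000 cells/well with 4 h settling beforehand. Luminescence, 15 sec read, taken 44 h post-infection following a 15 min RT substrate incubation.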
# Pf growth 48h: Primary qHTS for delayed death inhibitors of the malarial parasite plastid, 48 hour incubation | P. falciparum luciferase growth in erythrocytes, 48 h | Potency, µM (doses to about 28.7 µM), for the others: top-dose activity change, negative = inhibition, most hits filed as inhibitors | 5.9% of 310,000 active | AID 504832, 2011; also: potency is read from the fitted curve at half-maximal effect; % is scaled to controls: 0 for no effect and ±100 for the full control effect
#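 Firefly luciferase activity from engineered P. falciparum reports growth; inhibitors lower the luminescent signal. Cultures contained 2% hematocrit erythrocytes at 0.1% final parasitemia.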
# HCMV antiviral: qHTS Assay for inhibitors of the human cytomegalovirus (HCMV); 4.5% of 410,000 active; HFF cells, HCMV-luciferase reporter, 72 h; active compounds read low; activity change, negative = inhibition, % at 57.5 µM; in the data active = activity change below about -60%; inconclusive = no clear call, values can overlap the other calls; inactive = above about -39%; also: % is scaled to controls: 0 for no effect and ±100 for the full control effect
#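 Cell-based, HFFs, 1000 cells/well, 16 h 37C; cpds in DMSO + HCMV-luc, MOI 1 PFU/cell; 72 h 37C; OneGlo luminescence after 5 min RT; norm. to buffer vs Salinomycin 10uM.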
# CHX counter: Cycloheximide Counterscreen for Small Molecule Inhibitors of Shiga Toxin. AID 2314, 2010. 12% of 300,000 active. max response, %. cell reporter, cycloheximide protein synthesis inhibition counterscreen; in the data active = max response mostly above about 13%, no sharp cut-off; inactive = mostly below about 14%; also: read at 38.3 µM for the half of the compounds with a filed dose; 0% is about no effect
# Shiga toxin inh: A qHTS for Small Molecule Inhibitors of Shiga Toxin | Vero cells, Shiga toxin protein synthesis inhibition reporter | inhibition, % at 38.7 µM | 9.2% of 290,000 active | AID 2315, 2010; in the data active = inhibition mostly above about 28%, no sharp cut-off; inactive = mostly below about 43%; also: 0% is about no effect
# Pf growth 96h: Primary qHTS for delayed death inhibitors of the malarial parasite plastid, 96 hour incubation; P. falciparum luciferase reporter growth, 96 h; Potency, µM (top dose mostly 28.7 µM), without a hit: top-dose activity change, negative = inhibition, most hits filed as inhibitors; 6.9% of 320,000 active; AID 504834, 2011; also: potency is read from the fitted curve at half-maximal effect; % is scaled to controls: 0 for no effect and ±100 for the full control effect
#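 Readout is luminescence from an integrated firefly luciferase in P. falciparum. Red cells, 2% hematocrit and 0.05% parasitemia final, were cultured with compound through two parasite generations (96 hours) at 37 C, 5% CO2.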
# The depositor's hits bear a star; u = inconclusive; x = no result given; ! = repeats disagree; [ ] = another dose, or the depositor's remark. Unless noted, calls follow the shape of the dose curve; as a rule, active = well fitted inhibition curve with a large enough effect; inconclusive = small, poorly fitted or top-dose-only effect, or another doubt; inactive = no such curve, though single readings can be large or run the other way.
SMILES,HCV inh,Pf growth 48h,HCMV antiviral,CHX counter,Shiga toxin inh,Pf growth 96h
CCOC(=O)c1cnc(SCC(=O)Nc2ccc(N3CCOCC3)c(Cl)c2)nc1N,0.6%,-14.0%,32.7,3.0,14.0,-14.1%
Cc1ccc(NC(=O)c2csnn2)c(C)c1,7.6%,47.4%,-32.9,21.6*,31.5,-8.0%
Cc1cc(C)c(NC(=O)Cn2nnc(-c3nc(-c4ccncc4)no3)c2N)c(C)c1,x,x,16.9,x,x,x
CC(=O)c1ccc(NC(=O)C2CCCN(C(=O)c3ccc(Cl)cc3)C2)cc1 (centres undefined),-3.9%,-17.3%,-21.9,12.2,30.6,19.7%
O=C(Cn1c(=O)n2nc(-c3cccc(F)c3)nc2c2ccccc21)N1CCN(c2ccccc2F)CC1,x,x,15.2,x,x,x
COc1ccc(OCC(O)CNS(=O)(=O)c2cccs2)cc1 (centres undefined),-4.7%,-8.4%,10.8,-0.6,-9.1,-15.6%
O=C(NNc1cccc(Cl)n1)Nc1cccc(Cl)c1,1.4%,x,-32.3,-6.7,-14.9,13.1µM*
CC1CC(C)(C)NC2(CCCC2)N1 (centres undefined),-10.2%,x,11.4,x,x,x
CCOC(=O)c1c(C)oc2c1c(CN1CCN(CCO)CC1)c(O)c1ccccc12,u,124.5%,284.8,35.6*,117.8*,212.8%
Cc1cc(C(=O)Cn2cnc3ccccc3c2=O)c(C)n1C1CC1,3.6%,-3.6%,-3.2,x,x,50.9%
CC1CCc2nc(NC(=O)CN3CCN(c4ccccc4)CC3)sc2C1 (centres undefined),4.6%,7.1%,3.4,-2.4,-11.9,x
O=C(Cn1nc(-c2ccccc2)ccc1=O)N1CCCCC1,-1.2%,-8.2%,-24.9,-4.5,-4.9,3.3%
Cc1ccc(/C=N/n2c(COc3ccccc3)n[nH]c2=S)o1,7.2%,16.1%,-90.4*,3.0,6.2,2.6%
NC(N)=NCCC[C@@H](N)C(=O)NCC(=O)N[C@@H](CC(=O)O)C(=O)N[C@@H](Cc1c[nH]c2ccccc12)C(=O)O,x,x,x,-7.3,-14.2,x
CCCn1c(NC(=S)Nc2ccccc2)nc2ccccc21,3.4%,u,48.4,-0.5,-12.9,42.3%
COc1ccc(NC(=S)N2CCCC2c2ccc(OC)c(OC)c2)cc1 (centres undefined),-2.3%,-2.6%,0.0,5.6,-13.9,-40.1%
Cn1c2ccccc2c2cnn(CC(=O)NCCCN3CCN(c4ccccc4F)CC3)c(=O)c21,10µM*,u,-14.8,1.6,1.2,-7.0%
CCOC(=O)N1CCN(S(=O)(=O)c2ccc(C(=O)Nc3sc4c(c3C(N)=O)CC(C)(C)NC4(C)C)cc2)CC1,0.3%,11.7µM*,-10.5,-5.0,20.4,u
Cc1ccc(-c2noc(C3CCCN(C(=O)c4ccc(C(C)(C)C)cc4)C3)n2)o1 (centres undefined),u,u,-25.8,0.9,-5.4,14.0%
O=C(Nc1cccc(-c2cn3ccccc3n2)c1)c1ccccc1,-20.0%,u,36.5,34.1*,56.7*,53.1%
C(=C\c1ccc2ccccc2n1)/c1ccccc1,-7.6%,-38.5%,36.4,12.9,15.6,304.6%
CC1CCN(c2ccc3c(c2)S(=O)(=O)c2cccc(C(=O)NC4CC4)c2C3=O)CC1,-8.1%,x,-61.6*,x,x,x
Cc1csc(C(C)NC(=O)c2ccc(OC3CCN(CCc4ccccc4)CC3)cc2)n1 (centres undefined),-1.1%,10.4µM*,-32.9,13.8,15.6,9.4%
O=C(Nc1ccccc1F)C(=O)Nc1cccc2ccccc12,-19.3%,104.7%,11.0,28.4*,x,u
COc1ccccc1C/C(N)=N/OC(=O)COc1ccc(C)cc1,-9.5%,1.3%,-5.6,1.0,-6.4,2.08µM*
SMILES,HCV inh,Pf growth 48h,HCMV antiviral,CHX counter,Shiga toxin inh,Pf growth 96h
Cc1onc(-c2ccccc2Cl)c1C(=O)OCc1cnc(Cl)s1,-27.2%,0.0%,-13.6,-2.9,22.4,0.0%
CC(C)(C)OC(=O)NCCCCCNC(=O)c1[nH]cnc1C(=O)N[C@@H](Cc1ccccc1)C(=O)OCc1ccccc1,21.3%,8.28µM*,-0.5,-3.1,-6.9,11.7µM*
N/C(Cc1cccs1)=N\OC(=O)COc1ccccc1,18.7%,x,46.2,22.4*,33.2,u
CC1(C)CC(=O)C(Sc2nnc(-c3ccc(O)cc3)n2CC2CCCO2)C(=O)C1 (centres undefined),14.6%,x,2.4,-3.6,-9.2,1.04µM*
COc1ccc(NC(=O)CN(C)S(=O)(=O)c2ccc3nc(C)sc3c2)cc1,x,x,-22.9,x,x,x
COc1ccc(/C=C/c2nnc(NC(=O)COc3ccc(C)cc3)s2)cc1,0.6%,31.9%,54.6,13.9*,-9.3,25.4%
Cc1cc(NC(=O)c2cc([N+](=O)[O-])ccc2Cl)no1,12.3%,u,-32.5,-1.6,-9.3,-21.1%
COC(=O)[C@]1(C)N[C@H](CN(C)S(=O)(=O)c2ccc(-c3ccccc3)cc2)[C@@H]2C(=O)N(C)C(=O)[C@@H]21,u,x,-3.0,x,x,x
COc1ccc2cc3cc(C(=O)NCC4CCCO4)oc3nc2c1 (centres undefined),-7.8%,u,-5.9,19.1,45.8*,2.8%
Cc1ccc(C)n1-n1c(C)nc2sc3c(c2c1=O)CCCCC3,-3.1%,11.7µM*,-28.5,0.5,23.0,11.7µM*
Cc1cccc(C)c1OCc1cc(C(=O)N2CCCCCCC2)no1,9.7%,u,94.0,42.9*,48.6*,39.7%
Cc1ccc(C2C=C(c3ccccc3)Nc3ncnn32)cc1 (centres undefined),-2.2%,x,-22.2,x,x,x
CC(C)c1ccc(NC(=O)[C@H](NC(=O)[C@@H]2Cc3ccccc3CN2)c2ccccc2)cc1,-5.5%,u,x,33.9*,35.2,u
CC1(C)CCC(C)(C)c2cc(NC(=O)c3ccc(C(=O)O)cc3)ccc21,x,-1.5%,x,x,x,-27.8%
O=C(Nc1cccc(C(=O)Nc2cc(C(=O)Nc3ccc([S+](=O)([O-])[O-])c4cc([S+](=O)([O-])[O-])cc(SOOO)c34)ccc2F)c1)Nc1cccc(C(=O)Nc2cc(C(=O)Nc3ccc([S+](=O)([O-])[O-])c4cc([S+](=O)([O-])[O-])cc([S+](=O)([O-])[O-])c34)ccc2F)c1,x,x,x,-12.1,-15.2,x
O=[N+]([O-])c1ccc(S(=O)(=O)NCCN2CCOCC2)cc1,2.4%,-25.2%,-13.6,2.2,51.0*,19.5%
Cc1ccc(-c2c(C(=O)N/N=C/c3ccsc3)nnn2-c2nonc2N)cc1,9.0%,u,13.4,-2.3,-14.1,u
COC(=O)c1cc(NC(=O)c2cc(-c3ccc(C(F)(F)F)cc3)oc2C(F)(F)F)ccc1N1CCOCC1,3.55µM*,2.08µM*,-94.0*,1.2,2.9,1.47µM*
Cc1ccc(-n2nc(C(=O)N3CCCCC3C)c(=O)n(C)c2=O)cc1 (centres undefined),x,x,2.6,x,x,x
Cc1ccc(OCc2nnc(SCC(=O)Nc3cc(C)on3)n2C)cc1,0.0%,6.4%,-10.1,-5.6,-9.9,x
COc1cc(/C=N/NC(=O)COc2cccc(F)c2)ccc1OS(=O)(=O)c1ccc(C)cc1,u,u,u,-3.5,6.1,8.28µM*
COCC1CCN(C(=O)c2cc(COc3cc(C)c(Cl)c(C)c3)on2)C1 (centres undefined),-6.9%,12.2%,44.7,72.4*,45.3*,u
COc1ccc(CCC(=O)Nc2nc(C)c(C(=O)N(C)C)s2)cc1,14.2%,7.38µM*,-14.3,10.0,2.7,u
O=C(NCCc1ccc(Cl)cc1)c1ccc2c(c1)N(Cc1ccccc1)CCS2,x,x,16.0,x,x,x
